Assay results published in PubChem BioAssay.
A number with no mark means an inactive call. How the calls were made is not given here.

Test system: Aerobactin synthetase IucA (Klebsiella pneumoniae hvKP1)
Assay: Biochemical IucA enzyme inhibition primary screen of the Spectrum library (AID 1346200);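 further: 100% = wells without compound and 0% = wells lacking enzyme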
Settings: malachite green pyrophosphate, A620, at 8 µM, hits give low values

SMILES	activity remaining [%]
COC(=O)C[C@H]1C(C)(C)C(=O)[C@@H]2CC3=C4CC(=O)O[C@@H](c5ccoc5)[C@]4(C)CCC3C1(C)C2=O (stereo partly drawn)	102
CC(=O)N1CCN(c2ccc(OCC3CO[C@](Cn4ccnc4)(c4ccc(Cl)cc4Cl)O3)cc2)CC1 (stereo partly drawn)	97
Cc1cc(CC(=O)O)n(C)c1C(=O)c1ccc(Cl)cc1	77.2
